The record followed here is PubChem BioAssay (EPA / NIEHS).

A short description of assay [1]: ATG_PBREM_CIS: Attagene CIS-FACTORIAL HepG2 Assay for human Phenobarbital-responsive Enhancer Module (PBREM) (AID 2282955). Conditions: HepG2 PBREM cis-reporter, Attagene multiplexed transcription; actives raise or lower the signal. The method in brief: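 Readout: reporter mRNA, fluorescent RT-PCR fragments separated by capillary electrophoresis. System: HepG2 transiently transfected with cis-regulated reporter units. Exposure: 24 h. Analysis: bidirectional, DMSO baseline.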

The target in assay [2] is Paired box protein Pax-6 (Homo sapiens) (UniProt P26367). As to the kind of experiment: ATG_Pax6_CIS: Attagene CIS-FACTORIAL HepG2 Assay for human Paired Box 6 (PAX6) (AID 2282956). Conditions: HepG2 CIS-FACTORIAL PAX6 reporter transcription, RNA readout; actives raise or lower the signal. The procedure, abridged: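 DMSO-referenced bidirectional fits of reporter mRNA fluorescence; HepG2 with transient cis-promoter MRTUs, 24 h post-dose, RT-PCR plus capillary electrophoresis detection.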

Assay [3] is described as follows: ATG_PXRE_CIS: Attagene CIS-FACTORIAL HepG2 Assay for human Pregnane X Receptor Element (PXRE) (AID 2282957). Conditions: HepG2 Attagene CIS-FACTORIAL PXRE reporter, mRNA; actives raise or lower the signal. The method in brief:
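Read-out: fluorescence of reporter-specific RT-PCR products resolved by capillary electrophoresis, fitted bidirectionally relative to DMSO. Human HepG2 liver cells carried transfected cis-promoter reporter units and were exposed to chemicals for 24 h.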

A short description of assay [4]: ATG_PPRE_CIS: Attagene CIS-FACTORIAL HepG2 Assay for human Peroxisome Proliferator-activated Response Element (PPRE) (AID 2282958). Conditions: HepG2 PPRE cis-element reporter, Attagene transcription factor profiling; actives raise or lower the signal. The procedure, abridged: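 After human HepG2 hepatoma cells were transiently transfected with cis-promoter reporter constructs, they were exposed to test chemicals for 24 hours. Reporter RNA was then reverse-transcribed, PCR-amplified, FAM-labeled, HpaI-digested and quantified by capillary electrophoresis.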

Assay [5] is described as follows: ATG_RORE_CIS: Attagene CIS-FACTORIAL HepG2 Assay for human RAR-related Orphan Receptor Element (RORE) (AID 2282959). Conditions: HepG2 Attagene cis-factorial RORE reporter, mRNA; actives raise or lower the signal. The procedure, abridged:
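Measured here: transcript induction of a cis-regulated reporter in HepG2 cells transiently transfected via FuGene 6. After 24 h, RNA was processed by RT-PCR and fluorescent capillary electrophoresis; DMSO defined baseline activity.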

Assay [6] is described as follows: ATG_Sox_CIS: Attagene CIS-FACTORIAL HepG2 Assay for human SRY-box transcription factor (SOX) (AID 2282960). Particulars: HepG2 Attagene cis-factorial SOX reporter, mRNA; actives raise or lower the signal. The method in brief: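 Using transiently transfected HepG2 cells, reporter transcription driven by cis elements was assessed 24 h after dosing. Signal was fluorescence of capillary-separated RT-PCR products, with DMSO defining baseline activity.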

Assay [7] in a line: ATG_SREBP_CIS: Attagene CIS-FACTORIAL HepG2 Assay for human Sterol Regulatory Element Binding (SREBP) (AID 2282962). Particulars: HepG2 Attagene cis-factorial SREBP reporter, mRNA; actives raise or lower the signal. The procedure, abridged: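 In this cis-format assay, HepG2 liver cells express reporters controlled by promoter elements responsive to native transcription factors. Exposure lasts 24 h; reporter mRNA fluorescence from capillary electrophoresis gives the signal, fitted bidirectionally against DMSO.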

Assay [8] in a line: ATG_TA_CIS: Attagene CIS-FACTORIAL HepG2 Assay for human TA Basal Promoter (AID 2282964). Particulars: HepG2 Attagene CIS-factorial TA basal promoter reporter; actives raise or lower the signal. The method in brief:
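Multiplexed mRNA reporter assay, HepG2, 24 h. Reporter cDNA amplified, 6-FAM primer-extended, HpaI-cut, CE-sized; DMSO = negative control and baseline.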

Assay [9] can be described thus: ATG_TCF_b_cat_CIS: Attagene CIS-FACTORIAL HepG2 Assay for human T-Cell-Factor with beta-catenin (TCF/b-cat) (AID 2282965). Conditions: HepG2 TCF/beta-catenin cis-reporter transcription, actives raise or lower the signal. The procedure, abridged: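 Endogenous TCF/LEF activity read as reporter transcript level via RT-PCR and capillary electrophoresis fluorescence in transfected HepG2, 24 h exposure; gain or loss of signal fitted against DMSO controls.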

Assay [10] in a line: ATG_TAL_CIS: Attagene CIS-FACTORIAL HepG2 Assay for human TAL Basal Promoter (AID 2282966).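 Further: background control endpoint measuring basal TAL promoter reporter mRNA not a specific factor.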 Particulars: HepG2 Attagene cis-factorial TAL promoter reporter; actives raise or lower the signal. The procedure, abridged:
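HepG2, transient MRTU transfection, 24 h compound exposure; RNA → oligo(dT) RT → PCR → 6-FAM primer extension → HpaI digest → CE fluorescence. Bidirectional curve fit vs DMSO. Background-control readout.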

The nature of assay [11]: ATG_VDRE_CIS: Attagene CIS-FACTORIAL HepG2 Assay for human Vitamin D Receptor Element (VDRE) (AID 2282968). Conditions: HepG2 VDRE cis-reporter transcription, actives raise or lower the signal. The method in brief:
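Measures endogenous factor activity through cis-element-driven reporter transcripts in transiently transfected HepG2. Cells are treated 24 h; reporter mRNA is quantified by RT-PCR and capillary electrophoresis; fitting is bidirectional.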

Assay [12] deals with Nuclear receptor subfamily 1 group I member 3 (Homo sapiens) (UniProt Q14994). As to the kind of experiment: ATG_CAR_TRANS: Attagene TRANS-FACTORIAL HepG2 Assay for human Constitutive Androstane Receptor (CAR) (AID 2282969; active means hit-call score of the fitted dose curve at least 0.9, where 1 is the maximum;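 further: activators raise reporter mRNA above DMSO so AC50 marks induction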). Particulars: HepG2 Attagene TRANS-FACTORIAL CAR reporter. The method in brief: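 Signal is reporter mRNA induction relative to DMSO, measured 24 h after dosing by RT-PCR with fluorescent primer extension and capillary electrophoresis. Human HepG2 liver cells carried transiently transfected chimeric NR-Gal4/GAL4-UAS reporter constructs.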

Assay [13] has as its target X-box-binding protein 1 (Homo sapiens) (UniProt P17861). As to the kind of experiment: ATG_Xbp1_CIS: Attagene CIS-FACTORIAL HepG2 Assay for human X-box Binding Protein 1 (XBP1) (AID 2282972). Conditions: HepG2 XBP1 cis-element reporter, Attagene multiplex; actives raise or lower the signal. The method in brief: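 Changes in reporter transcript abundance, read by RT-PCR and capillary electrophoresis, reflect endogenous transcription factor activity. Transfected HepG2 cells received compound for 24 hours; DMSO defined baseline for bidirectional analysis.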

Assay [14] in a line: ATG_M_19_TRANS: Attagene TRANS-FACTORIAL HepG2 Assay for M19 Transcription Factor (Internal Marker) (AID 2282974; active means hit-call score of the fitted dose curve at least 0.9, where 1 is the maximum). Conditions: HepG2 Attagene TRANS-FACTORIAL M19 internal marker reporter. The method in brief: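 Gain-of-signal in reporter mRNA, relative to DMSO, was scored from capillary electrophoresis fluorescence. HepG2 cells carried transiently transfected multiple reporter transcription units and were incubated with test chemicals for 24 h.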

Assay [15] has as its target Transcription factor Sp1 (Homo sapiens) (UniProt P08047). As to the kind of experiment: ATG_Sp1_CIS: Attagene CIS-FACTORIAL HepG2 Assay for human Specificity Protein 1 (Sp1) (AID 2282961). Conditions: HepG2 Sp1 cis-reporter transcription, actives raise or lower the signal. The method in brief:
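After transient transfection of HepG2 cells with cis-promoter reporter units and 24 h chemical treatment, reporter transcripts were quantified by RT-PCR and capillary electrophoresis fluorescence. Gain- and loss-of-signal fitted against DMSO.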

In assay [16] the target is Signal transducer and activator of transcription 3 (Homo sapiens) (UniProt P40763). As to the kind of experiment: ATG_STAT3_CIS: Attagene CIS-FACTORIAL HepG2 Assay for human Signal Transducer and Activator of Transcription 3 (STAT3) (AID 2282963). Particulars: HepG2, Attagene cis-factorial STAT3 reporter transcription; actives raise or lower the signal. The procedure, abridged:
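Cis-factorial format: endogenous transcription factors in HepG2 drive transfected reporter units. After 24 h treatment, reporter RNA was reverse-transcribed, amplified, FAM-labelled and HpaI-digested before CE analysis; activity scored in both directions against DMSO.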

A short description of assay [17]: ATG_TGFb_CIS: Attagene CIS-FACTORIAL HepG2 Assay for human Transforming Growth Factor (TGF) (AID 2282967). Conditions: HepG2 Attagene CIS TGFb reporter, mRNA transcription; actives raise or lower the signal. The method in brief:
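Transcript-level reporter readout: HepG2 transfectants, 24 h exposure, RNA to cDNA, reporter-specific PCR, fluorescent primer extension, capillary sizing against ROX standards. Gain- or loss-of-signal relative to DMSO.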

Assay [18] concerns the target Estrogen receptor (Homo sapiens) (UniProt P03372). Description: ATG_ERa_TRANS: Attagene TRANS-FACTORIAL HepG2 Assay for human Estrogen Receptor alpha (ERa) (AID 2282970; active means hit-call score of the fitted dose curve at least 0.9, where 1 is the maximum). Conditions: HepG2 Attagene TRANS ERa GAL4 reporter, mRNA. The method in brief: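 Reporter mRNA induction after 24 hours, detected by fluorescent RT-PCR and capillary electrophoresis, gives the read-out. Cells are HepG2 transiently transfected with GAL4-UAS reporter transcription units responding to chimeric NR-Gal4. Activity is taken as gain of signal over DMSO baseline.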

Assay [19] in a line: ATG_GAL4_TRANS: Attagene TRANS-FACTORIAL HepG2 Assay for GAL4 (Internal Marker) (AID 2282976; active means hit-call score of the fitted dose curve at least 0.9, where 1 is the maximum). Particulars: HepG2 Attagene TRANS GAL4 internal marker reporter. The procedure, abridged:
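RT-PCR/capillary electrophoresis readout of reporter mRNA. HepG2, transient MRTU transfection (GAL4-UAS reporters), 24 h compound exposure. Background-control endpoint, positive direction vs DMSO baseline.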

Assay [20] has as its target Steroid hormone receptor ERR1 (Homo sapiens) (UniProt P11474). Description: ATG_ERRa_TRANS: Attagene TRANS-FACTORIAL HepG2 Assay for human Estrogen-Related Receptor alpha (ERRa) (AID 2282971; active means hit-call score of the fitted dose curve at least 0.9, where 1 is the maximum). Particulars: HepG2 Attagene TRANS reporter, ERRa transactivation. The method in brief:
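Transfected HepG2, 24 h dosing, ERRa-Gal4 chimera driving GAL4-UAS reporter. Readout: reporter mRNA via RT-PCR plus capillary electrophoresis (fluorescence). Positive direction vs DMSO control.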

Inconclusive results are not listed. The source made the active and inactive calls. How the source made its calls, unless noted: active means hit-call score of the fitted dose curve at least 0.9, where 1 is the maximum; inactive means score below 0.9.

Chain of Transcription factor Sp1 (Homo sapiens) (P08047 whole entry, looked up): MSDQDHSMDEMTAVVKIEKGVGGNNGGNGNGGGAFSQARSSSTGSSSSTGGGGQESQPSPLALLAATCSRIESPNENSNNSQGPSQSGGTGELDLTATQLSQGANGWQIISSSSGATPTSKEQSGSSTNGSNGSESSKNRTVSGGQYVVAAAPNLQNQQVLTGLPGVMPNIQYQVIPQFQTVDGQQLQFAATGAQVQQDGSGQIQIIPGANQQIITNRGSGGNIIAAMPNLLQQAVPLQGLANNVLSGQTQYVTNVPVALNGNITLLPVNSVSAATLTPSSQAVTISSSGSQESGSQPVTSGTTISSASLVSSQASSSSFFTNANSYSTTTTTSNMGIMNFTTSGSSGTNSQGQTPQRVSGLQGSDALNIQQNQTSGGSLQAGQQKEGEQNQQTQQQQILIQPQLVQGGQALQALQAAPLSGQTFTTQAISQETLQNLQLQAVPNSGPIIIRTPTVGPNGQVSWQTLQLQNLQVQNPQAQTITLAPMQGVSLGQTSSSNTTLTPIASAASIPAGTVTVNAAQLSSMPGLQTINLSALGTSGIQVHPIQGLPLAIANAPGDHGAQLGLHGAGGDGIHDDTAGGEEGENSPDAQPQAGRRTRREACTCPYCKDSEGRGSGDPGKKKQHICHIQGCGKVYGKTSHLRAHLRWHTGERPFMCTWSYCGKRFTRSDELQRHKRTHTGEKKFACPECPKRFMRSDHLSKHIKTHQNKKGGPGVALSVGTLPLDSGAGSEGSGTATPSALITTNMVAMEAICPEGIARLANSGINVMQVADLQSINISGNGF
Chain of Estrogen receptor (Homo sapiens) (P03372 whole entry, looked up, the tested form may be a part): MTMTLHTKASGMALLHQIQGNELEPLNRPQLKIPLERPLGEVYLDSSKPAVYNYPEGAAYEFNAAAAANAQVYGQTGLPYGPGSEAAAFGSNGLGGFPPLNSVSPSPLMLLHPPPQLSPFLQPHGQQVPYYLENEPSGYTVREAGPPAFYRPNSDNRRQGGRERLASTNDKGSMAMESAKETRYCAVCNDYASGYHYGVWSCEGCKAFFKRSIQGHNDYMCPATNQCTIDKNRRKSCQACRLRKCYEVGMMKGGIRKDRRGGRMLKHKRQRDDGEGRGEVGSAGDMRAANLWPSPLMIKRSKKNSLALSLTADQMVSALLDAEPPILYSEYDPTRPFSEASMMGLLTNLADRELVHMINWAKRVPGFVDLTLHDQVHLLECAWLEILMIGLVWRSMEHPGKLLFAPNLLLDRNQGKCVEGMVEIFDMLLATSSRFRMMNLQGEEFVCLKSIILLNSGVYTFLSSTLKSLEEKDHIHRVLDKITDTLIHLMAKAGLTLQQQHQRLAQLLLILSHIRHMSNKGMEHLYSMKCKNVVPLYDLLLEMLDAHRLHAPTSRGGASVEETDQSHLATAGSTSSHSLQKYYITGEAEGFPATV
Chain of Signal transducer and activator of transcription 3 (Homo sapiens) (P40763 whole entry, looked up): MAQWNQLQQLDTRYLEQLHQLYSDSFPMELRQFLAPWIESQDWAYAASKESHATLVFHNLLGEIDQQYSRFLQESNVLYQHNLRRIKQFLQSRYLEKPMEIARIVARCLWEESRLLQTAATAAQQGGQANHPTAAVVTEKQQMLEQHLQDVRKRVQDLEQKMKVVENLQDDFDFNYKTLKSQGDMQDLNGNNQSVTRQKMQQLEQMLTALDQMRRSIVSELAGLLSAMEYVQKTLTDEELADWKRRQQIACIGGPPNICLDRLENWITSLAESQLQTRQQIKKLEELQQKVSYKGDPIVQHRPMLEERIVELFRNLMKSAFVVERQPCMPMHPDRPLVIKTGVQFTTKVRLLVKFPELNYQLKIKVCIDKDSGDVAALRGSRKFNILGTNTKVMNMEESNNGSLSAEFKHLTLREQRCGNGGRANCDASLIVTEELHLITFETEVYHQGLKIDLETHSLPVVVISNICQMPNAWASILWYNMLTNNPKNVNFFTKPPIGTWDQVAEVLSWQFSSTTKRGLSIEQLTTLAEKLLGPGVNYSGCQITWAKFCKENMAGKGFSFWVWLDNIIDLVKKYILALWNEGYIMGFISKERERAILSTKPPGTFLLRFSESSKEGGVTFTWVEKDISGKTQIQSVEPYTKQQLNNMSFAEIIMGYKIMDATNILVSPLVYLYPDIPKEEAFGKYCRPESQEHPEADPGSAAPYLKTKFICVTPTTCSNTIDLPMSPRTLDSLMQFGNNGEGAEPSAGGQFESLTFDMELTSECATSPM
Chain of X-box-binding protein 1 (Homo sapiens) (P17861 whole entry, looked up): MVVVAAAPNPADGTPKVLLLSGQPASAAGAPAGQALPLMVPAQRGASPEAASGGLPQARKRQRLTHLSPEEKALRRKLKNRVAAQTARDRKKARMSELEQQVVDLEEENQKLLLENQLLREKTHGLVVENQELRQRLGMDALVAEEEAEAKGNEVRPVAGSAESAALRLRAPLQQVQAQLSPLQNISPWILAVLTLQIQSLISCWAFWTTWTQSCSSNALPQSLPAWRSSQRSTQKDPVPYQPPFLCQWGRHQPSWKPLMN
Chain of Nuclear receptor subfamily 1 group I member 3 (Homo sapiens) (Q14994 whole entry, looked up, the tested form may be a part): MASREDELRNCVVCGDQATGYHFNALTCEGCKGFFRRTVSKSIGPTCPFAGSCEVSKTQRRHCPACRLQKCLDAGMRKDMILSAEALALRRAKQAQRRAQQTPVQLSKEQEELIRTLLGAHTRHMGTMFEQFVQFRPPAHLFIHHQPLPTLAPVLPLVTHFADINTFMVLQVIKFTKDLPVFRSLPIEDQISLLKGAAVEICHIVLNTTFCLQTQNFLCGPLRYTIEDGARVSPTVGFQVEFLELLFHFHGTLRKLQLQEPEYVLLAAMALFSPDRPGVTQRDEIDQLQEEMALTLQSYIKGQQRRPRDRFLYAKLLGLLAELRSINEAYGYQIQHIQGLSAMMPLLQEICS
Chain of Paired box protein Pax-6 (Homo sapiens) (P26367 whole entry, looked up): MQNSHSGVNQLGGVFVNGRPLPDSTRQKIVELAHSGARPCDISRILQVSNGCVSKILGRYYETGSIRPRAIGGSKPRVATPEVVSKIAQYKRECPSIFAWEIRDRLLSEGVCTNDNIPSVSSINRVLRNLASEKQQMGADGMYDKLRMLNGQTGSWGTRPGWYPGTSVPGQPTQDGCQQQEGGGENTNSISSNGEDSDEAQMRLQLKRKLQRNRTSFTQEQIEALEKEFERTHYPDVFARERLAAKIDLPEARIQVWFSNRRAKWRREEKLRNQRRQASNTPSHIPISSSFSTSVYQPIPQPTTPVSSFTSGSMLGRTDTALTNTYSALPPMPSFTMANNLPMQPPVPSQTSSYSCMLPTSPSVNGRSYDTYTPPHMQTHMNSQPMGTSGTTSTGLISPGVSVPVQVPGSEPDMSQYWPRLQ
Chain of Steroid hormone receptor ERR1 (Homo sapiens) (P11474 whole entry, looked up, the tested form may be a part): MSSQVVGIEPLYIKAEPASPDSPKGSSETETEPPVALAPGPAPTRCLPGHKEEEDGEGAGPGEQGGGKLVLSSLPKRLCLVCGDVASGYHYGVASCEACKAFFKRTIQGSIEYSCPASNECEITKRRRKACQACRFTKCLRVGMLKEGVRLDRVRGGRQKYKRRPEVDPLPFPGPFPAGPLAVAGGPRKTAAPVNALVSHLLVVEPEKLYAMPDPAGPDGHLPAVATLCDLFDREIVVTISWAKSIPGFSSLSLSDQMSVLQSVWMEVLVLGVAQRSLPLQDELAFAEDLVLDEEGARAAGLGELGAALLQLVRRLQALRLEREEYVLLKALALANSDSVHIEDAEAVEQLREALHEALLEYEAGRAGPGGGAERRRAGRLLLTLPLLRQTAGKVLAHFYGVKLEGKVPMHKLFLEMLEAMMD

`CC(=O)C1C(=O)C=C(C)OC1=O` (centres undefined): the result in assay [1], in assay [2], in [3], in assay [4], in assay [5] and in assay [6] was inactive. The outcome in assay [7], in [8], in [9], in assay [10], in [11] and in assay [12] was inactive. Moreover, the call in [13] and in [14] was inactive.
On to `C=COCC1CCC(COC=C)CC1` (centres undefined), for which the result in [1], in assay [2], in assay [3], in assay [5], in assay [6] and in assay [15] was inactive. The compound was called inactive in [7], in assay [16], in assay [8], in [9], in assay [17] and in assay [11]. Further, the outcome in [12], in [18], in [13], in assay [14] and in assay [19] was inactive.
Turning to `Nc1ccc(O)c(N)c1`, the result in assay [1], in [2], in [3], in assay [5], in assay [6] and in assay [7] was inactive. The call in assay [16], in assay [8], in [9], in assay [10], in assay [17] and in assay [11] was inactive. Further, the compound was classed as inactive in assay [20], in assay [13], in assay [14] and in [19].
In general, AC50 refers to the midpoint of the concentration-response curve, whichever way the signal moves. Regarding `CCCCCCCCCOS(=O)(=O)O`, the result in assay [1], in [2], in assay [3], in assay [6], in assay [15] and in [7] was inactive. In addition, the outcome in [16], in assay [8], in [9], in [17], in assay [11] and in assay [13] was inactive. The half-maximal activity concentration (AC50) in assay [4] was 24 µM (active); in assay [18] it was 20.1 µM (active).
Regarding `CCCCCCOC(C)=O`, the outcome in [1], in assay [2], in [3], in assay [4], in assay [6] and in [15] was inactive. The result in [7], in [16], in assay [8], in [9], in assay [10] and in assay [17] was inactive. In addition, the result in assay [11], in assay [18], in [13] and in [19] was inactive.
On to `C=C1CC[C@H]2O[C@]2(C)CC[C@@H]2[C@@H]1CC2(C)C`, for which the result in [1], in [2], in [3], in [4], in [5] and in assay [6] was inactive. In addition, the outcome in assay [7], in [16], in assay [8], in assay [9], in assay [17] and in assay [11] was inactive. Also, the call in assay [12], in assay [18], in assay [13] and in assay [14] was inactive.
`[O-]/[N+](=N\O)c1ccccc1`: the outcome in assay [1], in [2], in assay [4], in [6], in assay [15] and in assay [7] was inactive. The compound was classed as inactive in [16], in assay [8], in [10], in [17], in assay [11] and in [12]. For the same compound, the result in assay [20] and in assay [13] was inactive. Also, the figures for the AC50 in assay [3] and in [18] were 26.6 µM (active) and 42.3 µM (active), respectively.
